Our source for the growth reduction values is the supplement of paper PMC12024424.

Counter-ions that a name gives are not always drawn.

The subject of this test is Staphylococcus aureus Sa2 (MRSA, cystic fibrosis isolate). The test is described as follows: growth reduction vs untreated control (viable cell count); higher = stronger antibacterial activity; extreme values may be limits of the assay. As to conditions: 0.1 mM; 24 h. As to the method:
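Single-dose screen of the MedChem Express Drug Repurposing Library (0.1 mM, 1% DMSO) against planktonic MRSA S. aureus Sa2 (CF isolate) in TSB in 96-well plates, 37 °C aerobic, 24 h. Assays were run in triplicate and repeated twice.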
As for `CC/C(=C(/c1ccc(/C=C/C(=O)O)cc1)c1ccc2[nH]ncc2c1)c1ccc(F)cc1Cl` [Brilanestrant], the growth reduction stood at 100%.

Take `CC(C)(C)C#Cc1cc(N(C(=O)[C@H]2CC[C@H](C)CC2)[C@H]2CC[C@H](O)CC2)c(C(=O)O)s1` [Lomibuvir]: the growth reduction was 95%.

`Cc1ccc(-c2c(C(=O)CCl)n(CCCO)c3ncnc(N)c23)cc1` showed a growth reduction of 100%.

`CC1=C(/C=C/C(C)=C/C=C/C(C)=C/C(=O)Nc2ccc(O)cc2)C(C)(C)CCC1` [Fenretinide]: the growth reduction was 100%.

`CCCCCOc1ccccc1/C(=C\SC)n1ccnc1` [Neticonazole (hydrochloride)] yielded a growth reduction of 100%.

In the case of `Cc1ccc(C(=O)Nc2ccc(CN3CCN(C)CC3)c(C(F)(F)F)c2)cc1C#Cc1cnc2[nH]ncc2c1`, the growth reduction was 100%.

`O=c1[nH]c(=O)n([C@H]2C[C@H](O)[C@@H](CO)O2)cc1/C=C/Br` [Brivudine] returned a growth reduction of 100%.

`CC1(C)CCC2=C(O1)c1ccccc1C(=O)C2=O` [β-Lapachone] returned a growth reduction of 100%.

With `Cc1ccc(C(=O)c2cc(O)c(O)c([N+](=O)[O-])c2)cc1` [Tolcapone], the growth reduction was 100%.

For the molecule `C[C@@H](OC[C@@]1(c2ccccc2)CC[C@]2(CCC(=O)N2)CN1)c1cc(C(F)(F)F)cc(C(F)(F)F)c1` [Rolapitant], the growth reduction was 100%.

Molecule `CCN(CC)CCN(Cc1ccc(-c2ccc(C(F)(F)F)cc2)cc1)C(=O)Cn1c(SCc2ccc(F)cc2)nc(=O)c2c1CCC2` [Darapladib] showed a growth reduction of 100%.

For the molecule `O=C1[C@H](CC[C@H](O)c2ccc(F)cc2)[C@@H](c2ccc(O)cc2)N1c1ccc(F)cc1` [Ezetimibe], the growth reduction is 91%.

`Oc1c(I)cc(Cl)c2cccnc12` [Clioquinol] showed a growth reduction of 100%.

As to `CCCCCCCCCCCCN1CCCCCC1=O` [Laurocapram], the growth reduction turned out to be 100%.

Molecule `Clc1ccc(CSC(Cn2ccnc2)c2ccc(Cl)cc2Cl)cc1` (stereo not drawn) [Sulconazole (mononitrate)] displayed a growth reduction of 100%.

Consider `COc1cc2c(cc1Cc1cccc(Cl)c1F)c(=O)c(C(=O)O)cn2[C@H](CO)C(C)C` [Elvitegravir], for which the growth reduction stood at 100%.

`C=CC(=O)Nc1cc(Nc2nccc(-c3cn(C4CC4)c4ccccc34)n2)c(OC)cc1N(C)CCN(C)C` [Almonertinib] returned a growth reduction of 100%.

Consider `Cc1ccc(NC(=O)c2ccc(CN3CCN(C)CC3)cc2)cc1Nc1nc(-c2cccnc2)cs1` [Masitinib (mesylate)], for which the growth reduction worked out at 100%.

The molecule `CCN1CCN(c2ccc(Nc3cc(N(C)C(=O)Nc4c(Cl)c(OC)cc(OC)c4Cl)ncn3)cc2)CC1` [Infigratinib] displayed a growth reduction of 100%.

On to `Clc1ccccc1C(c1ccccc1)(c1ccccc1)n1ccnc1` [Clotrimazole], for which the growth reduction was 100%.

In turn, `COc1ccc(C(=O)NC2(C(=O)O)Cc3ccccc3C2)cc1OCCc1cccc(C)c1` had a growth reduction of 96%.

In turn, `CC(=O)Oc1ccccc1C(=O)Nc1ncc([N+](=O)[O-])s1` [Nitazoxanide] registered a growth reduction of 100%.

For the molecule `CC(C)COc1ccc(CNC(=O)N(Cc2ccc(F)cc2)C2CCN(C)CC2)cc1` [Pimavanserin tartrate], the growth reduction was found to be 100%.

Consider `C[C@H](CCC(=O)O)[C@H]1CC[C@H]2[C@@H]3[C@H](O)C[C@@H]4C[C@H](O)CC[C@]4(C)[C@H]3CC[C@]12C` [Chenodeoxycholic Acid], for which the growth reduction came to 99%.

For the molecule `CN1C(C(=O)Nc2ccccn2)=C(O)c2sc(Cl)cc2S1(=O)=O` [Lornoxicam], the growth reduction was found to be 98%.

`CCCCc1oc2ccc(NS(C)(=O)=O)cc2c1C(=O)c1ccc(OCCCN(CCCC)CCCC)cc1` [Dronedarone (Hydrochloride)] returned a growth reduction of 100%.

`CCc1nc(-c2cccc(C)c2)c(-c2ccnc(NC(=O)c3ccccc3)c2)s1` displayed a growth reduction of 100%.

Regarding `CC(C)(C(=O)NCC(F)(F)C(F)(F)F)C(=O)N[C@@H]1C(=O)Nc2ccccc2-c2ccccc21`, the growth reduction came to 90%.

As for `Cc1c(CN(C)C(=O)/C=C/c2cnc3c(c2)CCC(=O)N3)oc2ccccc12`, the growth reduction stood at 100%.

`c1cn2cc(-c3ccc4cn[nH]c4c3)nc(Nc3ccc(N4CCOCC4)cc3)c2n1` [Entospletinib] registered a growth reduction of 96%.

Take `C[C@H]1CNCCCN1S(=O)(=O)c1cccc2cncc(F)c12` [Ripasudil]: the growth reduction amounted to 100%.

The molecule `CN1CCN(c2ccc(C(=O)Nc3n[nH]c4ccc(Cc5cc(F)cc(F)c5)cc34)c(NC3CCOCC3)c2)CC1` [Entrectinib] came in with a growth reduction of 96%.

Turning to `CC1=CC(=O)c2ccccc2C1=O` [Menadione], the growth reduction was determined as 100%.

The molecule `Cc1ccc(-c2cc(C(F)(F)F)nn2-c2ccc(S(N)(=O)=O)cc2)cc1` [Celecoxib] showed a growth reduction of 90%.

As to `COC(=O)C1=C(C)NC(C)=C(C(=O)OC(C)C)C1c1cccc2nonc12` (stereo not drawn) [Isradipine], the growth reduction is 100%.

For the molecule `Cc1cc(C2CCCCC2)n(O)c(=O)c1` [Ciclopirox], the growth reduction is 100%.

With `CS(=O)(=O)c1ccc([C@@H](O)[C@@H](CF)NC(=O)C(Cl)Cl)cc1` [Florfenicol], the growth reduction turned out to be 100%.

With `C=C1C[C@H]2[C@@H]3CCC4=CC(=O)CC[C@@H]4[C@H]3CC[C@]2(C)[C@@]1(OC(C)=O)C(C)=O` [Nestoron], the growth reduction worked out at 98%.
